This note sets out measurements from PubChem BioAssay AID652067 (The Scripps Research Institute Molecular Screening Center, 2013).

Hit rate of the full screen: of about 370,000 compounds, about 5,400 (1.5%) were called active. The sample holds actives, similar compounds and a random draw of the others, so the mix is not that of the screen. A number with no mark means an inactive call.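 The calls were made as follows: active = activation above the mean of all tested compounds plus 3 SD (cut at about 5.5% in these data); inactive = the rest.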

This assay has as its system DAF-12 nuclear receptor (Haemonchus contortus). Put plainly: H. contortus DAF-12 nuclear receptor activators, primary screen, cell-based, luminescence, HEK293, lit1-tk-luc reporter (AID 652067).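 Also: 100% = response to 3 µM Δ7-dafachronic acid high control.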 To be noted: HEK293 hcDAF-12 lit1-tk-luc reporter, at 6.8 µM, active compounds read high, 0% DMSO, 100% Δ7-dafachronic acid.
For `O=C(N[C@H](C(=O)N1CCC[C@H]1C(=O)NCCc1ccccc1Cl)c1ccccc1)c1ccccc1`, the activation is -0.38%.
With `C=CCn1c(=NC(=O)c2cccs2)sc2cc(NC(C)=O)ccc21`, the activation was 6.19% (active).
In the case of `FC(F)(F)c1cccc(Cn2ccc3ccc(-c4ccc5ccn(Cc6ccccc6)c5c4)cc32)c1` it was -1.69%; in that of `O=C(CSc1nnc(-c2ccccn2)n1-c1ccccc1)Nc1ccc2cn[nH]c2c1`, 1.82%; in that of `COc1cc(NC(=O)CN(C)S(=O)(=O)c2ccc3nc(C)sc3c2)cc(OC)c1`, -1.14%.
With `O=C(NS(=O)(=O)c1cccs1)[C@H]1O[C@@H](n2ccc(=O)[nH]c2=O)[C@H](O)[C@@H]1O`, the activation was 1.29%.
For `CN1C(=O)/C(=C\c2cc(Br)cs2)c2ccccc21` the value was 6.07% (active); for `COc1ccc(/C(O)=C2/C(=O)C(=O)N(CC3CCCO3)C2c2ccc(OC)c(OC)c2)cc1` (stereo not drawn), -1.07%; for `COc1ccc(C2=NN(C(=O)c3ccccc3C(=O)O)C(c3ccccc3O)C2)cc1` (stereo not drawn), 12.9% (active).
For `O=C(CSc1nnc(COc2ccccc2)n1Cc1ccco1)c1ccc2ccccc2c1` the value was -2.67%.
For `Cc1ccc(S(=O)(=O)N(C)C)cc1NC(=O)C(C)OC(=O)c1ccc2ccccc2n1` (stereo not drawn), the activation was 0.62%.
In the case of `C/C(=N/NC(=S)Nc1ccccc1)c1ccc2c(c1)OCO2` it was 8.71% (active); in that of `CCOC(=O)[C@]12CCCCC/C=C\1N(Cc1ccc(OC)cc1)C(=O)[C@H]2CC(=O)NCc1ccc(C)o1`, -1.63%; in that of `O=C(O)c1ccccc1CSc1nc2ccccc2s1`, 8.09% (active).
In the case of `CC(=O)c1cc(-c2ccc3ccccc3c2)c(=O)n2c1CCC2` it was -0.26%.
In the case of `COc1cccc(CC(=O)N2CCN(C(=O)C(=O)c3cccc(C(F)(F)F)c3)CC2)c1` it was 1.16%; in that of `O=c1cc(-c2ccccc2)[nH]c2cc(F)ccc12`, -0.52%; in that of `O=C(NCc1ccccc1)[C@H]1CCCN1C(=O)[C@@H]1CCCN1C(=O)c1ccc(Cl)cc1Cl`, -1.62%.
Take `COC(=O)C1=C(C)N(Cc2ccccc2C(F)(F)F)C(=NCc2ccc(C(F)(F)F)cc2)NC1c1ccc(F)cc1` (stereo not drawn): the activation was -0.44%.
Take `Cc1ccnc(NC(=O)CCCOc2ccccc2)c1`: the activation is 2.54%.
Turning to `Cc1nn2c(c1-c1ccccc1)N=C(c1ccco1)CC2c1ccccc1` (stereo not drawn), the activation is -0.56%.
In the case of `O=C(O)c1ccccc1-c1ccccc1C(=O)Nc1ccccc1Br` it was 1.04%.
Regarding `CCCCCCCCN1C(=O)[C@@H](CC(=O)N2CCN(C(=O)OCC)CC2)C[C@@]2(C(=O)OC)C1=C[C@H](C1CCCC1)O[C@@H]2C`, the activation is -0.68%.
For `O=C(NCc1ccc(Cl)cc1)C1CCCN(c2nc3ccccc3o2)C1` (stereo not drawn) the value was -2.71%.
In the case of `COc1ccc(C2CC=C(C(=O)O)C(c3ccccc3F)N2S(=O)(=O)c2ccc(C)cc2)cc1OC` (stereo not drawn) it was -1.61%; in that of `COc1ccc(C2=Nc3cc(C)ccc3OC2)cc1`, 12.7% (active).
For `CC(C)Cn1c(CCC(=O)O)ccc1-c1cccs1` the value was -0.34%; for `O=C(CSc1nnc(-c2c[nH]c3ccccc23)o1)c1ccccc1`, -0.49%.
On to `CCn1cc(CN2CCN(CC(C)(C)C)C(CCO)C2)c2ccccc21` (stereo not drawn), for which the activation is 7.54% (active).
For `COc1ccc(-n2nnnc2SCC(=O)NCc2cccs2)cc1` the value was -2.07%; for `N[C@@H](Cc1ccccc1)C(=O)N1CCC[C@@H]1C(=O)N1CCC2CCN(S(=O)(=O)c3ccccc3)CC21` (stereo partly drawn), -1.99%.
For `O=C(Nc1cccc(F)c1)c1coc(=O)c(Br)c1` the value was 0.1%; for `Cc1ccc2cc(/C=N/Nc3ccc(C(=O)O)cc3)c(Cl)nc2c1`, 10.2% (active).
In the case of `O=C(O)CSc1nccc2ccccc12` it was 0.9%.
Regarding `CC(=O)c1ccc(NC(=O)c2sc3nc4n(c(=O)c3c2C)CCCCC4)cc1`, the activation was 3.47%.
For `CCOC(=O)c1c(NC(=O)C2(C)Cc3ccccc3C(=O)O2)sc2c1CCCC2` (stereo not drawn), the activation was -3.38%.
`C=CCNc1nc(Nc2ccc(Cl)cc2)nc(OC)n1`: the activation is -0.18%.
Regarding `O=C(O)c1cccc(NC(=S)N/N=C/c2c[nH]c3ccccc23)c1`, the activation was 5.99% (active).
Consider `CCOc1cccc(/C=C/c2ccc3ccccc3n2)c1OC(C)=O`, for which the activation was 6.5% (active).
For `Cc1ccccc1NC(=O)Cn1nnc(-c2ccccc2F)n1` the value was 1.07%.
For `CC1CC(C)CN(CCC(=O)Nc2ccc3c(c2)CCC3)C1` (stereo not drawn), the activation was 0.05%.
In the case of `Cc1cc(C)c(/C=C2\C(=O)Nc3ccccc32)[nH]1` it was 6.61% (active).
In the case of `COC(=O)Cc1nnn2c1[C@H](C)[C@H](c1ccccc1Br)OCC2` it was -1.44%.
In the case of `CCn1c(NC(=O)c2nn(C)cc2Br)nc2ccccc21` it was -2.93%; in that of `O=C(N1CCOCC1)N1CC[C@H]2[C@H](CCCN2Cc2ccc(F)cc2)C1`, 0.64%.
With `COC(=O)C1CN(CCc2ccccc2)CCS(=O)(=O)N1Cc1ccc(F)cc1` (stereo not drawn), the activation is 1.33%.
For `Cc1cccc(NC(=O)c2cc3c(C)nn(-c4ccccc4)c3s2)c1` the value was -3.69%; for `Cc1nn(CCOc2ccccc2)c(=O)n1-c1ccccc1F`, 6.6% (active); for `O=C(O)c1n[nH]nc1-c1ccccc1`, -0.64%.
Turning to `COc1ccc(/C(O)=C2/C(=O)C(=O)N(c3nc(C)c(C)s3)C2c2ccco2)cc1` (stereo not drawn), the activation was 1.96%.
As to `Cc1ccc(N)cc1CN1CCN(c2ncc(Cc3ccccc3)cn2)CC1`, the activation was -1.34%.
In the case of `CC1CCN(C(=O)c2ncn3c2C(=O)N[C@@H](C)C3)CC1` it was -0.73%; in that of `O=C(NC1=CC(=O)c2ccccc2C1=O)c1ccccc1`, -0.21%.
Regarding `C/C(=N\NC(=S)Nc1ccc(C)cc1)c1cc2ccccc2o1`, the activation is -0.69%.
In the case of `CCC(=O)c1c(CC)c2n3c1=CC[C@H]3CC(Br)C=2` (stereo partly drawn), the activation was -2.16%.
For `COc1nc(N=C(N)N)nc2c(C)cccc12` the value was 6.14% (active).
Take `COCC(=O)N[C@@H]1C[C@@H]2O[C@@H](CO)CC[C@@H]2O[C@@H]1CCc1ccc(-c2ccccc2)cc1`: the activation was -2.01%.
Regarding `COCc1cc(N2CCN(C(=O)OC(C)(C)C)C[C@@H]2C)ccc1N1CCN(Cc2ccccc2)[C@H](C)C1`, the activation is -1.75%.
